Columns and labels:
[1] = target: Large ribosomal subunit protein uL5 (UniProt P62913); test: cross-linking mass spectrometry; other
[2] = target: Actin, cytoplasmic 2 (UniProt P63261); test: other; cross-linking mass spectrometry; other
[3] = target: Bromodomain-containing protein 3 (UniProt Q15059); test: other; cross-linking mass spectrometry; other
[4] = target: DNA-directed RNA polymerase II subunit RPB3 (UniProt P19387); test: other; cross-linking mass spectrometry; other
[5] = target: DNA-directed RNA polymerase II subunit RPB1 (UniProt P24928); test: other; affinity purification or IP with mass spectrometry; other
[6] = target: High mobility group nucleosome-binding domain-containing protein 3 (UniProt Q15651); test: other; cross-linking mass spectrometry; other
[7] = target: Large ribosomal subunit protein eL34 (UniProt P49207); test: other; cross-linking mass spectrometry; other
[8] = target: Large ribosomal subunit protein eL8 (UniProt P62424); test: other; cross-linking mass spectrometry; other
[9] = target: Large ribosomal subunit protein uL2 (UniProt P62917); test: other; cross-linking mass spectrometry; other
[10] = target: Large ribosomal subunit protein eL6 (UniProt Q02878); test: other; cross-linking mass spectrometry; other
[11] = target: RNA polymerase II-associated factor 1 homolog (UniProt Q8N7H5); test: other; cross-linking mass spectrometry; other
[12] = target: RNA-binding protein 8A (UniProt Q9Y5S9); test: other; cross-linking mass spectrometry; other
[13] = target: Replication factor C subunit 5 (UniProt P40937); test: other; cross-linking mass spectrometry; other
[14] = target: Retinoblastoma-binding protein 5 (UniProt Q15291); test: other; cross-linking mass spectrometry; other
[15] = target: Small ribosomal subunit protein eS6 (UniProt P62753); test: other; cross-linking mass spectrometry; other
[16] = target: Small ribosomal subunit protein uS14 (UniProt P62273); test: other; cross-linking mass spectrometry; other
[17] = target: Small ribosomal subunit protein uS7 (UniProt P46782); test: other; cross-linking mass spectrometry; other
[18] = target: Ubiquitin-ribosomal protein eS31 fusion protein (UniProt P62979); test: other; cross-linking mass spectrometry; other
[19] = target: DNA-directed RNA polymerase II subunit RPB9 (UniProt P36954); test: other; affinity purification or IP with mass spectrometry; other
[20] = target: DNA-directed RNA polymerase II subunit RPB2 (UniProt P30876); test: other; affinity purification or IP with mass spectrometry; cross-linking mass spectrometry; other
[21] = target: Actin, alpha skeletal muscle (UniProt P68133); test: cross-link between two proteins; cross-linking mass spectrometry; other

Chain of Retinoblastoma-binding protein 5 (Q15291 whole entry): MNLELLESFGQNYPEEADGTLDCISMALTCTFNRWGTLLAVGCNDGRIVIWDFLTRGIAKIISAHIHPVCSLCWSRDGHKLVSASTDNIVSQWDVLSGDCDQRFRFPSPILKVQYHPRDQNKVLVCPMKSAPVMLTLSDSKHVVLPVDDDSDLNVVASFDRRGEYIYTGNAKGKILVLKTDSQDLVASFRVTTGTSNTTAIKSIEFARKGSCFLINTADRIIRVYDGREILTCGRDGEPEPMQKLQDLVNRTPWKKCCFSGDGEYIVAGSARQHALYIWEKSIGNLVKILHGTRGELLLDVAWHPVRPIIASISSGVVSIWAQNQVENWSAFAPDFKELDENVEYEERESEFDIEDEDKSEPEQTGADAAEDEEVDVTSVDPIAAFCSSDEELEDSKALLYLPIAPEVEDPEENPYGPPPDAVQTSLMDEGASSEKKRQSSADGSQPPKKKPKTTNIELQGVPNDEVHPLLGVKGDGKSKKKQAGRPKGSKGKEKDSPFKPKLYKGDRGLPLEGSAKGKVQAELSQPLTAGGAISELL
Chain of Bromodomain-containing protein 3 (Q15059 whole entry): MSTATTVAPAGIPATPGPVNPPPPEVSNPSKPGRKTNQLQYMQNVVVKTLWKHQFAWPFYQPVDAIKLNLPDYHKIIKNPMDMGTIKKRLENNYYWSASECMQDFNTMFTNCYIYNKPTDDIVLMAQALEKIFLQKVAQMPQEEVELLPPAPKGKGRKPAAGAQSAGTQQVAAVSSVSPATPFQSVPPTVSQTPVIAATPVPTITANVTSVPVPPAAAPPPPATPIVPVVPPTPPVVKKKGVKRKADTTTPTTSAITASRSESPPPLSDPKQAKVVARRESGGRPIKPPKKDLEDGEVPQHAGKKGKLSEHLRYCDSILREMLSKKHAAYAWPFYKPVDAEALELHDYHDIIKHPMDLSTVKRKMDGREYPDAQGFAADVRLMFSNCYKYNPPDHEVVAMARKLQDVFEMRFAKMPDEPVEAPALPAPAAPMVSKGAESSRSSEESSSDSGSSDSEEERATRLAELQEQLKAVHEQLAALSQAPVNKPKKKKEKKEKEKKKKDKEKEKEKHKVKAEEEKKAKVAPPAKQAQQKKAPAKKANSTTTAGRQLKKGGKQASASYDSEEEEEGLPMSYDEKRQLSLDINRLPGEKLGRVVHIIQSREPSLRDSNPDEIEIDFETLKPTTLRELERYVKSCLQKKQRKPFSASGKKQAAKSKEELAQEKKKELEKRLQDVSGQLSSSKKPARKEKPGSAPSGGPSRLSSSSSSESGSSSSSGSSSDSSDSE
Chain of Replication factor C subunit 4, P35249 (P35249 whole entry): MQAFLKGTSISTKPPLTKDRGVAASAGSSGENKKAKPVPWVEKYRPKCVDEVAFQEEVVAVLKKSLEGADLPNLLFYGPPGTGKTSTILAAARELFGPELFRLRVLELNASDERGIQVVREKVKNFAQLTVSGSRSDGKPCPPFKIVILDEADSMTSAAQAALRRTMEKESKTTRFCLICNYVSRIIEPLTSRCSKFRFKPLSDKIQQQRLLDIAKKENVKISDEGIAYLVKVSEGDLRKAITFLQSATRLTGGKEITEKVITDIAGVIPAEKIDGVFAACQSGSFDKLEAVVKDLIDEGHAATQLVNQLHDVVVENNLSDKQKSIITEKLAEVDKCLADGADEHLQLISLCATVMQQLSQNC
Chain of Replication factor C subunit 5 (P40937 whole entry): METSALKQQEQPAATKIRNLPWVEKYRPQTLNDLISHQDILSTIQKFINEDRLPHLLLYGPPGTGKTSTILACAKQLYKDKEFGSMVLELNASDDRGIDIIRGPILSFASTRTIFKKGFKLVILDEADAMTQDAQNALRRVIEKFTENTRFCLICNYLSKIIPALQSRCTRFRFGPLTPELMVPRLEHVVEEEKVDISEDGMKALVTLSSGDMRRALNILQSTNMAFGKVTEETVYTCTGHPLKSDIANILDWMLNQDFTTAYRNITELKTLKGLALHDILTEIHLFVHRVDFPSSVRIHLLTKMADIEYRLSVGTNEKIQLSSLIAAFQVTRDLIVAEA

With “Large ribosomal subunit protein uL1, P62906” the “listed as a hit” value [1] was “yes”.
In the case of Actin, cytoplasmic 1, P60709, the “listed as a hit” value [2] is reported as “yes”.
For “Bromodomain-containing protein 4, O60885”, the “listed as a hit” value [3] was “yes”.
“DNA-directed RNA polymerase II subunit RPB4, O15514” was tested, and the “listed as a hit” value [4] was “yes” and the “listed as a hit” value [5] was “yes”.
“Non-histone chromosomal protein HMG-17, P05204” was tested, and the “listed as a hit” value [6] was “yes”.
With “Large ribosomal subunit protein uL4, P36578” the “listed as a hit” value [7] was “yes”, the “listed as a hit” value [8] was “yes” and the “listed as a hit” value [9] was “yes”.
With “Large ribosomal subunit protein eL32, P62910” the “listed as a hit” value [10] was “yes”.
“RNA polymerase-associated protein CTR9 homolog, Q6PD62” was tested, and the “listed as a hit” value [11] was “yes”.
In the case of Parafibromin, Q6P1J9, the “listed as a hit” value [11] is reported as “yes”.
“Eukaryotic initiation factor 4A-III, P38919” was tested, and the “listed as a hit” value [12] was “yes”.
In the case of Replication factor C subunit 4, P35249, the “listed as a hit” value [13] is reported as “yes”.
With “Histone-lysine N-methyltransferase 2A, Q03164” the “listed as a hit” value [14] was “yes”.
For “Small ribosomal subunit protein uS17, P62280”, the “listed as a hit” value [15] was “yes”.
With “Small ribosomal subunit protein uS10, P60866” the “listed as a hit” value [16] was “yes”.
In the case of “Small ribosomal subunit protein eS19, P39019”, the “listed as a hit” value [17] is reported as “yes”.
“Small ribosomal subunit protein uS7, P46782” was tested, and the “listed as a hit” value [18] was “yes”.
In the case of “Small ribosomal subunit protein eS1, P61247”, the “listed as a hit” value [18] is reported as “yes”.
For “DNA-directed RNA polymerase II subunit RPB1, P24928”, the “listed as a hit” value [19] was “yes” and the “listed as a hit” value [20] was “yes”.
Actin, cytoplasmic 2, P63261 was tested, and the “listed as a hit” value [21] was “yes”.

— paper PMC10954555
